This is an account of results in ChEMBL document CHEMBL3988442, “University of Dundee, Small-Polar-MMV Screening Library” (2021).

Common to all, as to parameters: scale not given: direction of the effect not stated beside the values
The target in experiment [1] is Protein translocase subunit SecA (Escherichia coli (strain K12)) (UniProt P10408). Description: Assay to Identify E. coli SecA ATPase Inhibitors. The following applies: 30 µM. Type of experiment: functional.
In experiment [2] the target is T1, Ubiquitin-activating enzyme e1, putative (Leishmania donovani (strain BPK282A1)) (UniProt E9BSI1).
T1 sequence (whole entry): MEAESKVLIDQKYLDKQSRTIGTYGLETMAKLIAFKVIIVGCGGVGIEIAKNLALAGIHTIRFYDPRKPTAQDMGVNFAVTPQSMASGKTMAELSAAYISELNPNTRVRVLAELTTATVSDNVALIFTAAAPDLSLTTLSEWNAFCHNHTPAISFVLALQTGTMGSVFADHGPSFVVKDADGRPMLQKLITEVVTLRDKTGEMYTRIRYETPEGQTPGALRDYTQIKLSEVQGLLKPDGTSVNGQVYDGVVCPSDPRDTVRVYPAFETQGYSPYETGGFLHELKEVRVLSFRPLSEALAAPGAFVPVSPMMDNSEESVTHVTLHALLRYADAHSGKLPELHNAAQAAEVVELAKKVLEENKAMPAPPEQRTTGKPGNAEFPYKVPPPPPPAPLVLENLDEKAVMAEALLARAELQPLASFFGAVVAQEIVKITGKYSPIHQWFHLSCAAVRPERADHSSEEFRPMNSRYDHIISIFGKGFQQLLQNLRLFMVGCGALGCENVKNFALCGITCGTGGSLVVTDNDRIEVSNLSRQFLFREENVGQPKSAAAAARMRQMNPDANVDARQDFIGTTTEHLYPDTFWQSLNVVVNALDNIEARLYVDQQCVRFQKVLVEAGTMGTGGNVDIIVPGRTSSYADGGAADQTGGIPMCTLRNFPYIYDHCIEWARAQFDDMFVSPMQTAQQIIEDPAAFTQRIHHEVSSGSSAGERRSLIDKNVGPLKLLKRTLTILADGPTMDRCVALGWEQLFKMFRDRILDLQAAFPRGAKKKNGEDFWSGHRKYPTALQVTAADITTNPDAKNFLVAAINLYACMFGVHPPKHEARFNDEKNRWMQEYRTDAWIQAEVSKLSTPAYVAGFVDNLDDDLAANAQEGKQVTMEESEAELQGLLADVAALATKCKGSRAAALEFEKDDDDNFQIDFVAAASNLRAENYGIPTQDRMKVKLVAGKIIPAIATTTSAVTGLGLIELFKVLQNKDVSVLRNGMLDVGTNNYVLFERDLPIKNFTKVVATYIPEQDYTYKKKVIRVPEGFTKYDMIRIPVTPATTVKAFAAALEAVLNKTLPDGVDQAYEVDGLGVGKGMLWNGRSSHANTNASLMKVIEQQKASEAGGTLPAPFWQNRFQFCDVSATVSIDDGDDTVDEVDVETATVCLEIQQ
The experiment is described as follows: Leishmania donovani Ubiquitin Activating Enzyme (LdE1). The following applies: 30 µM. The format is functional.

Experiment [3] deals with Sialic acid-binding Ig-like lectin 9 (Homo sapiens) (UniProt Q9Y336). Description: Hs-Siglec9 ALPHAscreen SOP 20170721. The note with it: 10 µM. For orientation: In Alpha technology, singlet oxygen from a donor bead excites a nearby acceptor bead.
Sequence of Sialic acid-binding Ig-like lectin 9 (Homo sapiens) (Q9Y336 whole entry): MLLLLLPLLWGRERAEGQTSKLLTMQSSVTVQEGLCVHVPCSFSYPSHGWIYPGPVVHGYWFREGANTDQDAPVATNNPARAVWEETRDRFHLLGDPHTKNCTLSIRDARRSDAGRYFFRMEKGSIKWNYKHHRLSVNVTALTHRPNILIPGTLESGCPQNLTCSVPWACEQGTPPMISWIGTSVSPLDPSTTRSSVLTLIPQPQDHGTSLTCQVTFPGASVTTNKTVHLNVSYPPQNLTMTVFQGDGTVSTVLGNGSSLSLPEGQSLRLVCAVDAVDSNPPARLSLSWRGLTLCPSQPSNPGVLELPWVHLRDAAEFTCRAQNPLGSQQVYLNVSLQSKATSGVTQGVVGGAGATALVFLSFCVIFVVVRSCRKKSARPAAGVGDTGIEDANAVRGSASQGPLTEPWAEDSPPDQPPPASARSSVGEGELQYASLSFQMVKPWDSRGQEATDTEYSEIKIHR
The next experiment deals with Trypanosoma cruzi. Description: Trypanosoma cruzi phosphomannomutase and mannose-1-phosphate guanylyltransferase assay. The format is functional. The following applies: 10 µM.
In experiment [4] the target is T2, Arginase-2, mitochondrial (Homo sapiens) (UniProt P78540).
T2 sequence (whole entry): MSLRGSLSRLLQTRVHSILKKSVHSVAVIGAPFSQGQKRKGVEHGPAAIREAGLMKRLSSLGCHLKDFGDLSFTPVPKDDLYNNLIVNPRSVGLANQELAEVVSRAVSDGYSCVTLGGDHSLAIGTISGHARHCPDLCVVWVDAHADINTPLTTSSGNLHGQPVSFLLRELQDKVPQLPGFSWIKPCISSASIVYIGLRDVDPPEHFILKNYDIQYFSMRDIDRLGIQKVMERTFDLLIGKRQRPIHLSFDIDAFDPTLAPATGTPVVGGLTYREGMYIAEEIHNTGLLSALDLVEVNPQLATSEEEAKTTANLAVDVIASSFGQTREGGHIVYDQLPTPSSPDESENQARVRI
Description: in vitro enzyme assay to detect the production of urea directly proportional to the activity of Arginase II. Note: in the data most compounds retested in dose-response had high values. The note with it: 33.3 µM. The format is functional.

Experiment [5] concerns the target T3, Proteasome subunit beta (Trypanosoma cruzi) (UniProt O96673).
T3 sequence (whole entry): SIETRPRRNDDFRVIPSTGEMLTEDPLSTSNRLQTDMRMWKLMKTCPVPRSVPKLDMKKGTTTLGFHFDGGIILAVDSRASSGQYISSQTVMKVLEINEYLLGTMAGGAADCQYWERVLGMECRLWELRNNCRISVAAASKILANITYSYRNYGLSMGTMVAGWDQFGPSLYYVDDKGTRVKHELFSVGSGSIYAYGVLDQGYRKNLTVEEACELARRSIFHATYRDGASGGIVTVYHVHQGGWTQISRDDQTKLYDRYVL
The experiment is described as follows: Trypanosoma cruzi proteasome chymotrypsin-like activity (TcProtChymo) assay. Note: in the data most compounds retested in dose-response had high values. The following applies: 9.37 µM. Type of experiment: functional.

The species named for a further experiment is Homo sapiens. The experiment is described as follows: To identify inhibition of the IFN signalling (Jak-Stat) pathway via expression of an eGFP reporter gene under the control of an IFN-stimulated response element (ISRE) containing MxA promoter. Type of experiment: functional. The following applies: 30 µM. (A reporter such as luciferase makes a cellular process visible.)

Experiment [6] deals with T4, Tyrosyl-tRNA synthetase, putative (Trypanosoma cruzi (strain CL Brener)) (UniProt Q4DSP6).
T4 sequence (whole entry): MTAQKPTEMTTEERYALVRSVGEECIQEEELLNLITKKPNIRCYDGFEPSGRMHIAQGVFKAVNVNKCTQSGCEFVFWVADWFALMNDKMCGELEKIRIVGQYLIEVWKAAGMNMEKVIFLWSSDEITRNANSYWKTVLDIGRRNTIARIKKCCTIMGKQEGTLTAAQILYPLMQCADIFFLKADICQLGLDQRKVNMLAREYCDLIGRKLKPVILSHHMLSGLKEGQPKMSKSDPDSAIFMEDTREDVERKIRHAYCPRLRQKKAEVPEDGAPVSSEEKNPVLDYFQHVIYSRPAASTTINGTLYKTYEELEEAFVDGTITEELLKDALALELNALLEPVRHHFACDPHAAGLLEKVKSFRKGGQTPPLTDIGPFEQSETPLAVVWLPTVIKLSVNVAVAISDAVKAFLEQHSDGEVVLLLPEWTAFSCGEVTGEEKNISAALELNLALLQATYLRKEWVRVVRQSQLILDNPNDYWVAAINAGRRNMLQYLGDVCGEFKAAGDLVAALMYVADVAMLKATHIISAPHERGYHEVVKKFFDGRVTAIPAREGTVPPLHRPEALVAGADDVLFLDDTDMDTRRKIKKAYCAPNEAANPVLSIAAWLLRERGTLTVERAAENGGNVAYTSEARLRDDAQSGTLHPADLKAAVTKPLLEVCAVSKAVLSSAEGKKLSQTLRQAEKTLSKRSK
Description: Trypanosoma cruzi tyrosyl tRNA synthetase (TcYRS) _High Tyrosine SOP. Note: in the data most compounds retested in dose-response had high values. Type of experiment: functional. The note with it: 30 µM.

Experiment [7] addresses T4, Tyrosyl-tRNA synthetase, putative (Trypanosoma cruzi (strain CL Brener)). The experiment is described as follows: Trypanosoma cruzi tyrosyl tRNA synthetase (TcYRS) SOP. The following applies: 30 µM. Type of experiment: functional.
Experiment [8] deals with Chromo domain-containing protein 1 (Saccharomyces cerevisiae (strain ATCC 204508 / S288c) (Baker's yeast)) (UniProt P32657). The experiment is described as follows: ScCHD-1 Enzyme Inhibition Assay. Note: in the data most compounds retested in dose-response had high values. Type of experiment: functional. The note with it: 30 µM.
Sequence of Chromo domain-containing protein 1 (Saccharomyces cerevisiae (strain ATCC 204508 / S288c) (Baker's yeast)) (P32657 whole entry, the tested form may be a part): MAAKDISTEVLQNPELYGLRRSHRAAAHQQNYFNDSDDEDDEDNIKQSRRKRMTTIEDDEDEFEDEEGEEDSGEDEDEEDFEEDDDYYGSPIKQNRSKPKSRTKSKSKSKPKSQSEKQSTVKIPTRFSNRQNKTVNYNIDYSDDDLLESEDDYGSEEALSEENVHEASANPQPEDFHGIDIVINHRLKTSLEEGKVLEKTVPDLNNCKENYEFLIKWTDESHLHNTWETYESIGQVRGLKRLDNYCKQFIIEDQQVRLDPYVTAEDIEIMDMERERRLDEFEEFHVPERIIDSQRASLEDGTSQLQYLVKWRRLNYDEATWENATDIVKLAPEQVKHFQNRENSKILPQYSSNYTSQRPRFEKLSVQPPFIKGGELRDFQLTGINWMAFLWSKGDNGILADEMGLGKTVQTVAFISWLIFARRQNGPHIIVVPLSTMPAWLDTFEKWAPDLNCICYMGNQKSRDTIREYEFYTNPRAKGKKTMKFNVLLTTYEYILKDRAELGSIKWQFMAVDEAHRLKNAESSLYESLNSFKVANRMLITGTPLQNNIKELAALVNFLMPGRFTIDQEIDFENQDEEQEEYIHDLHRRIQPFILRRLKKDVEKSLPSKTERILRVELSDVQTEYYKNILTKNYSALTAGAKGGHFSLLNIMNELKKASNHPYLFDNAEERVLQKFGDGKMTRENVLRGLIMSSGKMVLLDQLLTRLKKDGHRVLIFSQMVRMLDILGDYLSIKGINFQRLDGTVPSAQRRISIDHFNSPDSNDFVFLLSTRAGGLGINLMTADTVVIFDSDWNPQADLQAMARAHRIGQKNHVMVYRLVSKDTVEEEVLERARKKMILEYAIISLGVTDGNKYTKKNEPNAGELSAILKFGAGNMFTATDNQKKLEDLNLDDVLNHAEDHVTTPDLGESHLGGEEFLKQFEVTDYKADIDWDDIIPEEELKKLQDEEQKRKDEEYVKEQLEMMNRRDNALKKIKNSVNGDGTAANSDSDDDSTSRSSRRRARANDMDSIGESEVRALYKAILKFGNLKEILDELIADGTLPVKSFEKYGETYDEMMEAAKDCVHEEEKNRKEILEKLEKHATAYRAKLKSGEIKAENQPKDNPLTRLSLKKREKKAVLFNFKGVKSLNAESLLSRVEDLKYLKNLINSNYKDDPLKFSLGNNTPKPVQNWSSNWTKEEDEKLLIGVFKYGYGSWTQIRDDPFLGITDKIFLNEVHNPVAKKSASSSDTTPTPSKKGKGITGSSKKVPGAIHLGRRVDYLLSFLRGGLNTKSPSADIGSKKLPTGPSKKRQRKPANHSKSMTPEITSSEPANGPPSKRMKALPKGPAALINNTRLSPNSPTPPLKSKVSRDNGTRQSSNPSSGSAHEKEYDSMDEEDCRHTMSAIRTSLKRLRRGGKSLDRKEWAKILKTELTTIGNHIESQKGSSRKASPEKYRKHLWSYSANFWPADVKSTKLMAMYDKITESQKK

For part of these data: Measured potencies and affinities stand elsewhere.

Sequence of Protein translocase subunit SecA (Escherichia coli (strain K12)) (P10408 whole entry): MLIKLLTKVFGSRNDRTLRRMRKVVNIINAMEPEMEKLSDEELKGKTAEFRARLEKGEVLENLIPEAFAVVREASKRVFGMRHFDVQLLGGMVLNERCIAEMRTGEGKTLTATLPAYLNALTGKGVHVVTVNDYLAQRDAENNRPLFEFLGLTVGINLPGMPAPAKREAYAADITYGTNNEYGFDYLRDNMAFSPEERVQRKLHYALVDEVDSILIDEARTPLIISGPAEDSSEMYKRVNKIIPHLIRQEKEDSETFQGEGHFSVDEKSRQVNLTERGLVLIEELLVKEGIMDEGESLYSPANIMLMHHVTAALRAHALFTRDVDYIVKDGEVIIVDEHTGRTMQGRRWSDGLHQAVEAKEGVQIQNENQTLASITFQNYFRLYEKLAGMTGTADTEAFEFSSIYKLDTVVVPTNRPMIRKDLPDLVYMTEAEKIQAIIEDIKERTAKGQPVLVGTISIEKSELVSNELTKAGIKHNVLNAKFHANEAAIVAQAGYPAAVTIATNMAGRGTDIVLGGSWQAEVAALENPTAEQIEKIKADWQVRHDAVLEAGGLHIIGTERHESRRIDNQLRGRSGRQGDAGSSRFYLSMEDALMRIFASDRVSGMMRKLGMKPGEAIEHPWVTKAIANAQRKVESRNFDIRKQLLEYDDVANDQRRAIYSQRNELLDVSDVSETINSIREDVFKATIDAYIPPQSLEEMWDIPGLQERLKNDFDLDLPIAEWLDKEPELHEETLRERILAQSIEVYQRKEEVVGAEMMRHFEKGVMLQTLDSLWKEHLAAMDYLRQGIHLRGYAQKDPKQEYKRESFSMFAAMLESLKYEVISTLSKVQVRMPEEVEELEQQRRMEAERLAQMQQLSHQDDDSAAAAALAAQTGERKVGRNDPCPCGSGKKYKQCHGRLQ

Regarding `CCC(=O)N1CCC(Cc2nccnc2Nc2ccccn2)CC1`, the Percent Effect in experiment [1] was -5.27%; in [2], 4%; in experiment [3], -4.87%; with Trypanosoma cruzi it was 1.58%; in experiment [4], -1.77%; in experiment [5] it was -5.91%. Besides, the Percent Effect was 18.1% in the experiment listed under Homo sapiens, -4.23% in experiment [6], -2.5% in [7] and -20% in experiment [8].
Regarding `COc1ccc(C(=O)N2CC[C@H](CO)[C@H](O)C2)c(C)c1`, the Percent Effect in experiment [1] was -7.05%; in experiment [2], 5.41%; in experiment [3], 10.7%; with Trypanosoma cruzi it was 9.02%; in experiment [4] it was 16.4%; in experiment [5], 10.1%. Further, the Percent Effect in the experiment listed under Homo sapiens was 0.399%; in experiment [6], 7.98%; in experiment [7] it was 9.76%; in experiment [8], -7.71%.
`Cc1cc(C)c(OCC(=O)NS(=O)(=O)c2c(C)noc2C)c(C)c1`: the Percent Effect was -3.67% in experiment [1]; -2.56% in experiment [2]; -14.2% in experiment [3]; 5.54% in the experiment with Trypanosoma cruzi; 1.23% in [4]; 1.11% in experiment [5]. Besides, the Percent Effect was determined as 7.01% in the experiment filed under Homo sapiens, 1.44% in experiment [6], 10.8% in experiment [7] and 1.12% in experiment [8].
Take `Cc1ccc(CN(C)CC(=O)NC2(C)CCS(=O)(=O)C2)cc1` (stereo not given): the Percent Effect in experiment [1] is -0.346%; in experiment [2], 8%; in [3] it was -1.85%; with Trypanosoma cruzi it was -2.81%; in experiment [4] it was -1.77%; in [5] it was 7.89%. Also, the Percent Effect in the experiment filed under Homo sapiens was 21.9%; in experiment [6], 10%; in experiment [7], 15.4%; in [8], -11.2%.
With `Cc1cc(CN(C)C(=O)c2ccc(Cl)c(S(C)(=O)=O)c2)no1`, the Percent Effect was -9.03% in experiment [1]; 13.3% in experiment [2]; 7.77% in experiment [3]; 3.81% in the experiment with Trypanosoma cruzi; -4.88% in experiment [4]; 9.41% in experiment [5]. For the same compound, the Percent Effect in the experiment filed under Homo sapiens is 6.05%; in experiment [6] it was 1.58%; in [7], 10.3%; in experiment [8] it was -11.5%.
As to `CS(=O)(=O)N1CCC2(CC1)CC(CC(=O)NC1CC1)c1ccccc12` (stereo not given), the Percent Effect in [1] was -4.87%; in experiment [2], 9.09%; in experiment [3] it was 1.58%; with Trypanosoma cruzi, 2.04%; in experiment [4], -3.24%; in [5] it was 15.4%. Also, the Percent Effect in the experiment filed under Homo sapiens is -6.07%; in experiment [6], 4.74%; in experiment [7], 10.3%; in experiment [8], 0.815%.
`COc1ccc(CNCc2ccnc(N3CCOCC3)c2)cc1OC`: the Percent Effect in [1] is -2.27%; in [2], 33.3%; in experiment [3], -6.8%; in the experiment with Trypanosoma cruzi, 5.16%; in [4] it was -8.61%; in [5], 10.7%. Also, the Percent Effect is 11.3% in the experiment listed under Homo sapiens, 6.22% in experiment [6], 20.5% in [7] and -7.91% in experiment [8].
Turning to `CCO[C@H]1CO[C@@]2(CCCN(S(=O)(=O)c3ccccc3)C2)C1`, the Percent Effect in [1] is -1.1%; in [2], 24.7%; in [3], -3.22%; in the experiment on Trypanosoma cruzi it was -3.02%; in experiment [4], 11.3%; in experiment [5], 17.7%. The Percent Effect in the experiment listed under Homo sapiens is 10.2%; in experiment [6], 2.63%; in [7], 0%; in experiment [8] it was 6.62%.
For the compound `CN(Cc1ccccc1)CC(O)Cn1cnc2ccsc2c1=O` (stereo not given), the Percent Effect was -3.3% in [1]; 5.13% in [2]; -3.73% in experiment [3]; 8.36% with Trypanosoma cruzi; -0.41% in [4]; 1.62% in [5]. The Percent Effect in the experiment listed under Homo sapiens was 17.5%; in [6] it was 0.478%; in experiment [7], 1.21%; in experiment [8] it was 3.76%.
For the compound `CCc1n[nH]c(C2CN(C(=O)c3nc(C)n4ccccc34)CCO2)n1` (stereo not given), the Percent Effect in experiment [1] is -2.26%; in experiment [2], 13%; in experiment [3], 11.1%; with Trypanosoma cruzi, -1.49%; in [4], 10%; in experiment [5], 9.82%. Further, the Percent Effect in the experiment listed under Homo sapiens was -10.3%; in [6], 4.9%; in experiment [7], 16.5%; in [8] it was -11%.
For the compound `Cn1cc(C(=O)NC2CCN(Cc3ccn(C)c(=O)c3)CC2)cn1`, the Percent Effect in [1] was -0.0592%; in experiment [2], -7.69%; in [3], -4.2%; in the experiment with Trypanosoma cruzi, -1.41%; in experiment [4], 4.51%; in experiment [5], 3.67%. Besides, the Percent Effect is 26.8% in the experiment listed under Homo sapiens, -1.44% in experiment [6], -3.61% in [7] and -4.65% in [8].
With `Cc1ccc(CCC(=O)N2CCCC(n3cncn3)C2)c(C)c1` (stereo not given), the Percent Effect was -4.25% in experiment [1]; 8% in experiment [2]; 2.16% in experiment [3]; -6.02% in the experiment with Trypanosoma cruzi; 0.444% in experiment [4]; 2.63% in experiment [5]. Also, the Percent Effect was -1.21% in the experiment filed under Homo sapiens, 5.79% in experiment [6], 2.56% in experiment [7] and 1.81% in [8].
